A word on the viability: it is a read-out of living cells in per cent, often relative to untreated cells. For orientation: inhibition means the relative decrease from the control value, in per cent.

Structures are written as SMILES. Values joined by “and” are separate entries in the source; they are usually repeats but may differ in a detail not shown here. Equal values may be shown once. Results filed as inconclusive are left out. Active and inactive are the calls of the source.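 The calls were made as follows, unless noted: active = at least 20% inhibition of 6-phosphogluconate dehydrogenase activity; inactive = the rest.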

This note sets out measurements from PubChem BioAssay.

Assay [1] has as its target ATP-dependent translocase ABCB1 (Homo sapiens) (UniProt P08183). As to the kind of experiment: P-glycoprotein substrate transport blockade – cell-based (AID 377; in the data active = fluorescence slope change above about 50%). The conditions noted are these: MDR1-expressing cells, fluorescent substrate accumulation slope; stronger effect = higher value; concentration not given here.
Assay [2] can be described thus: compounds altering viability of human ES cells (AID 493140; call rule not given here;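 also: cells exposed to compounds for four days before counting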). The conditions noted are these: human embryonic stem cell survival screen; stronger effect = higher value.
Assay [3] can be described thus: P. berghei load reduction in hepatocytes – cell-based, HepG2, luciferase luminescence, HepG2 viability, primary screen (AID 624349; in the data active = parasite load remaining mostly below about 12%, no sharp cut-off; inactive = mostly above about 10%;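 also: 100% = mean of DMSO negative control wells on the same plate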). The conditions noted are these: P. berghei liver stage in HepG2, luciferase luminescence, concentration not given here; parasite load remaining: stronger effect = lower value; viability: measured here: HepG2 viability without parasites.
The target in assay [4] is 6-phosphogluconate dehydrogenase, decarboxylating (Homo sapiens) (UniProt P52209). As to the kind of experiment: inhibition of human phosphogluconate dehydrogenase – biochemical, recombinant enzyme, NADPH absorbance, primary screen (AID 1159550). The conditions noted are these: recombinant 6PGD, NADPH absorbance 341 nm; at 10 µM; stronger effect = higher value.
Sequence of 6-phosphogluconate dehydrogenase, decarboxylating (Homo sapiens) (P52209 whole entry, looked up): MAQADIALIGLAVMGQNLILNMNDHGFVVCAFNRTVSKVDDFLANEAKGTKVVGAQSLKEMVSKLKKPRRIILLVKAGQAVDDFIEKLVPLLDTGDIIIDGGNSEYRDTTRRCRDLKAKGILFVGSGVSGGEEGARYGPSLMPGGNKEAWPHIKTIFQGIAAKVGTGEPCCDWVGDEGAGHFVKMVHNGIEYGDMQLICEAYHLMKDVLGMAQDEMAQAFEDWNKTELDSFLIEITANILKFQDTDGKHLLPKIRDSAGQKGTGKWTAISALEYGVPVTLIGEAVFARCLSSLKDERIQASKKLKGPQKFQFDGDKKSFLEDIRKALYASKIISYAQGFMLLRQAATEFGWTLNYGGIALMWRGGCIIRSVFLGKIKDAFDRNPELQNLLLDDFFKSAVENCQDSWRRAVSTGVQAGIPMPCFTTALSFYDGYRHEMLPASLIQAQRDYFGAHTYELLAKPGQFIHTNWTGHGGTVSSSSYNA
Assay [5] concerns the target NAD(+) hydrolase SARM1 (Homo sapiens) (UniProt Q6SZW1). Nature of the assay: blocking NAD cleavage by SARM1 SAM-TIR – cell lysate, NAD-Glo luminescence (AID 1508614;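 active = compound whose remaining NAD level is above about 45 nM, limit read from the data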;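 also: higher remaining NAD means stronger inhibition of SARM1 NADase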). The settings on record: SAM-TIR HEK293T lysate NADase, at 1 µM, stronger effect = higher value.
Assay [6] can be described thus: blockers of polyQ-driven CASP3 activation – cell-based (AID 1583). The settings on record: polyglutamine-induced caspase-3 activation, cell assay; stronger effect = higher value;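 tested at 10 µM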.
A short description of assay [7]: yeast 75Q aggregation reduction – 75Q-TubU reporter (AID 1593). The conditions noted are these: Yeast 75Q polyglutamine aggregation reporter.
A short description of assay [8]: blockers of cytochrome c efflux from mitochondria – biochemical, purified mitochondria (AID 1603).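 Also: mouse liver mitochondria challenged with calcium chloride; signal normalized to the plate average as 100%.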 The settings on record: stronger effect = lower value.
Assay [9] is described as follows: polyglutamine aggregate formation blockers (AID 1604). The settings on record: polyglutamine-induced protein aggregation inhibition assay; stronger effect = higher value; tested at 2.5 µM.
A short description of assay [10]: glutamate transport activators, MN-1 cells, MN-1 cell line (AID 1612).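 Also: tested at 1 µM final; 0% = mean of DMSO vehicle wells on each plate; positive means more glutamate uptake than control and negative means less.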 The settings on record: MN-1 motor neuron cells, stronger effect = higher value.
Assay [11] can be described thus: GFP-Q80 aggregate reduction, neuronal-like cells, cell-based, NGF-treated PC12, GFPQ80 (AID 1614).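 Also: lower means fewer inclusions and 0 means no inclusions at all.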 The settings on record: PC12 NGF-treated GFP-polyQ80 inclusion reduction.
Assay [12] is described as follows: 75Q-TubH aggregate inhibition, S. cerevisiae, yeast (AID 1616). The conditions noted are these: S. cerevisiae 75Q-TubH polyglutamine aggregation suppression; stronger effect = higher value.
Assay [13] in a line: viability loss with induced miR-34 in A549 – imaging, A549 dox-inducible miR-34, nuclei and caspase counts, primary screen (AID 1347080;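 active = compounds whose cell count with miR-34 switched on is under 0.7 times the count with it off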). The settings on record: A549 miR-34 inducible, Hoechst nuclei count, 48 h.
In assay [14] the target is Mitogen-activated protein kinase 7 (Homo sapiens) (UniProt Q13164). Nature of the assay: Gal4-ERK5 driven luciferase induction – cell-based, HTS, primary screen (AID 1508626;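 active = luciferase signal above three times the same-plate solvent-only control wells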;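 also: luciferase driven by Gal4-ERK5 fusion binding five Gal4 sites before minimal TATA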). The settings on record: HeLa Gal4-ERK5 transactivation, 18 h, at 5 µM, stronger effect = higher value.
Sequence of Mitogen-activated protein kinase 7 (Homo sapiens) (Q13164 whole entry, looked up, the tested form may be a part): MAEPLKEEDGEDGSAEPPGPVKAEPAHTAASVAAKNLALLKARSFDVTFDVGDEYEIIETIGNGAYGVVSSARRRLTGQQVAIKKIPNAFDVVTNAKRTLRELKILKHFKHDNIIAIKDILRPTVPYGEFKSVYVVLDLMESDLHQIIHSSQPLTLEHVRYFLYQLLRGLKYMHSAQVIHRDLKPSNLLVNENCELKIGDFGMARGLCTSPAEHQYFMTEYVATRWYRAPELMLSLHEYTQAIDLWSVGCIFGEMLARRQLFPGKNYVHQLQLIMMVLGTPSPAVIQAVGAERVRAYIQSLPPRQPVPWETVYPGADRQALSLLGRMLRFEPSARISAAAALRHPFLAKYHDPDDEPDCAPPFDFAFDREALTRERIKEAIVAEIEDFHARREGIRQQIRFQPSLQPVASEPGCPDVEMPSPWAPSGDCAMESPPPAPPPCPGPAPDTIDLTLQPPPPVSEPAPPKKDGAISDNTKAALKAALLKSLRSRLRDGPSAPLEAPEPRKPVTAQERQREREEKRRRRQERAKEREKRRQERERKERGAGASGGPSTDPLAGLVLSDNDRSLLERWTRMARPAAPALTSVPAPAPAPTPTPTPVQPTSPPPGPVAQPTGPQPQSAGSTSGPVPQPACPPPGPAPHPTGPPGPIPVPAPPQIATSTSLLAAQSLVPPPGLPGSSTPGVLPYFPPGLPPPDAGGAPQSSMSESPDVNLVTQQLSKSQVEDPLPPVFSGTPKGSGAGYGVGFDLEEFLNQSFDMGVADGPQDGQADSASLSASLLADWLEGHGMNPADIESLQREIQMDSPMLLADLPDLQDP
Assay [15] can be described thus: MELAS cybrid and Rieske KO viability enhancers – cell-based, MELAS cybrids, Rieske KO mouse fibroblasts, CellTiter-Glo, primary screen (AID 1508586;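 active = mean z-score across replicates of 1.96 or higher in either the MELAS or the Rieske mutant cell line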;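 also: z relative to plate mean and SD of compound and empty wells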). The conditions noted are these: low glucose. On the technique in general: ATP-based viability assays read luminescence as a measure of living cells.
[16] abbreviates: stronger effect = lower value, cell number ratio, induced over uninduced.
The mark [17] stands for this setting: measured here: relative caspase fold change +Dox/-Dox.
Where [18] appears, read: measured here: total cells with miR-34 induction, stronger effect = lower value.
Setting [19] is: measured here: total cells without miR-34 induction.

Sequence of NAD(+) hydrolase SARM1 (Homo sapiens) (Q6SZW1 whole entry, looked up): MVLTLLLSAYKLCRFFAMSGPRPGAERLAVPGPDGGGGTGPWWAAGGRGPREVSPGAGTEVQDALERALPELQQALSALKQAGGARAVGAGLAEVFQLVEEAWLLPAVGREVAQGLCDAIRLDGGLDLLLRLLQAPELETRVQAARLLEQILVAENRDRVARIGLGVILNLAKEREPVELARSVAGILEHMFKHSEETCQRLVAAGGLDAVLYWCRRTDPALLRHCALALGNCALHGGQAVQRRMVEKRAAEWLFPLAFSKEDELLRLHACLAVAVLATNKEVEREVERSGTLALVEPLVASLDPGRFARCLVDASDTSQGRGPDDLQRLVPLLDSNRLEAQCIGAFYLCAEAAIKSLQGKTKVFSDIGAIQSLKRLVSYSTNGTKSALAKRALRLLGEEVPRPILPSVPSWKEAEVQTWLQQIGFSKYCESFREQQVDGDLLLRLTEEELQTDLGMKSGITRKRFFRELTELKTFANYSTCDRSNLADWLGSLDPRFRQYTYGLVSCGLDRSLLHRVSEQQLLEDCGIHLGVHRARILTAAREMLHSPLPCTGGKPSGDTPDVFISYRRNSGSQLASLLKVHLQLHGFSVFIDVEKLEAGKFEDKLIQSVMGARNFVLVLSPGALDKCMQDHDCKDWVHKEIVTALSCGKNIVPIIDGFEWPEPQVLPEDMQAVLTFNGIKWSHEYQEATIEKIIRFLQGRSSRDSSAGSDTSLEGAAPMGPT
Sequence of ATP-dependent translocase ABCB1 (Homo sapiens) (P08183 whole entry, looked up): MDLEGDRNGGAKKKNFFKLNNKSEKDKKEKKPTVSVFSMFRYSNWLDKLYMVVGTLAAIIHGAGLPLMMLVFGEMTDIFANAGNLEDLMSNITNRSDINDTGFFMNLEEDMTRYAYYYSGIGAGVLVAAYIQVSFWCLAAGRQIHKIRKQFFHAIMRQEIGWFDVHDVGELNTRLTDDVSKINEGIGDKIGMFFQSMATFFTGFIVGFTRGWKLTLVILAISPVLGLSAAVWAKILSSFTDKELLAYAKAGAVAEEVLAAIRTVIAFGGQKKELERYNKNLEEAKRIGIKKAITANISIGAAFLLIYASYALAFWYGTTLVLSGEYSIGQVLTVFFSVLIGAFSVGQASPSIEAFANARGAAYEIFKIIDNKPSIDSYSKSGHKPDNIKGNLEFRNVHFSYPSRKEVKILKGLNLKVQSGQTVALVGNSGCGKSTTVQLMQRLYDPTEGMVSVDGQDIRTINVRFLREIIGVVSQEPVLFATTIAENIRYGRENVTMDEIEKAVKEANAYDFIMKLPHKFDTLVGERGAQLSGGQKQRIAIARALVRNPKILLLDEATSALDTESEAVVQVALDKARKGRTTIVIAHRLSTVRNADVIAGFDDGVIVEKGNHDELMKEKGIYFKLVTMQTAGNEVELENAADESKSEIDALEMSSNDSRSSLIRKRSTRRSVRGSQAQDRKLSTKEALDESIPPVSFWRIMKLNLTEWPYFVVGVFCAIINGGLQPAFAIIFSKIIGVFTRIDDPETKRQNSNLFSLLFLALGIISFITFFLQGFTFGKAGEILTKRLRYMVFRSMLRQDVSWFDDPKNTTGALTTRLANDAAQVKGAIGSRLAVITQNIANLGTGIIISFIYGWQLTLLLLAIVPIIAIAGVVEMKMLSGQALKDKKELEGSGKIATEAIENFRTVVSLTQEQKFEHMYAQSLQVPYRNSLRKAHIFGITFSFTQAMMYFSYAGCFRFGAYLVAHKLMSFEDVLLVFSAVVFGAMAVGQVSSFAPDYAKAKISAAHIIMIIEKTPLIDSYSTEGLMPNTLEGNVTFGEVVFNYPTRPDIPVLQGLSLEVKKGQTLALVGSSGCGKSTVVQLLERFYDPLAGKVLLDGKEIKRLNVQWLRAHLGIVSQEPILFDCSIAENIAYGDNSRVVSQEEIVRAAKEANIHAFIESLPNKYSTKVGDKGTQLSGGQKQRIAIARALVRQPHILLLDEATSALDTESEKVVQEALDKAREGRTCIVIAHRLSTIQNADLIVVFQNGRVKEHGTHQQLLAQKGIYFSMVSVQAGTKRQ

In the case of `CN(C)CC/C=C1/c2ccccc2Sc2ccc(Cl)cc21`, the fluorescence slope change in assay [1] is 115% (active). Also, in assay [2], the survival was 1.25 (inactive). Besides, in [3], the parasite load remaining is 63.4% (inactive) and the viability was 75.2%. Also, the inhibition in [4] is -16.6% (inactive). The remaining NAD in assay [5] was 10 nM (inactive).

In the case of `C[C@@H]1O[C@@H](O[C@H]2[C@H](Oc3cc(O)c4c(c3)O[C@H](c3ccc(O)cc3)CC4=O)O[C@H](CO)[C@@H](O)[C@@H]2O)[C@H](O)[C@H](O)[C@H]1O`, in assay [1], the fluorescence slope change was 21.6% (inactive). Moreover, the inhibition in [6] was -1.5%; in assay [4], 4.72% (inactive). This compound also had a score in assay [7] of 1.92. The cytochrome c release ratio in [8] worked out at 1.05. The same compound showed an inhibition of aggregation in [9] of 82.5%. This compound showed a glutamate uptake change in assay [10] of 6.96%. The same compound yielded an inclusion score in assay [11] of 2. In addition, the aggregation suppression score in assay [12] stood at 1.02. Further, the survival in assay [2] was 7.67 (inactive). The parasite load remaining in assay [3] was 153% (inactive) and 66.6% (inactive). The viability in assay [3] is 111% and 77.6%. Also, the fold change was 0.866 (inactive) in assay [13] (setting [16]) and 1.55 in [13] (setting [17]). Further, the cell count in [13] (setting [18]) was determined as 9380; in assay [13] (setting [19]) it was 10800. For the same compound, the luciferase signal in [14] was 60 AU (inactive).

Turning to `C[C@@H]1C[C@H]2[C@@H]3C[C@H](F)C4=CC(=O)C=C[C@]4(C)[C@@]3(F)[C@@H](O)C[C@]2(C)[C@@]1(O)C(=O)COC(=O)C(C)(C)C`, in [4], the inhibition was 8.08% (inactive). The z-score is 0.627 (inactive) in assay [15] (MELAS cybrid survival, CellTiter-Glo 48 h, stronger effect = higher value) and 0.671 in assay [15] (Rieske KO mouse fibroblast survival, CellTiter-Glo 72 h). The remaining NAD in assay [5] was 10 nM (inactive).

As to `O=C(/C=C/c1ccc(O)c(O)c1)O[C@@H]1C[C@](O)(C(=O)O)C[C@@H](O)[C@H]1O`, the fluorescence slope change in assay [1] was 18.7% (inactive). In [2], the survival is 22.8 (inactive). Further, the parasite load remaining in [3] is 105% (inactive) and 63.3% (inactive). Besides, the viability in assay [3] is 94.7% and 73.7%. Besides, the inhibition in [4] is -7.84% (inactive). The fold change in assay [13] (setting [16]) is 0.882 (inactive) and 0.998 (inactive); in [13] (setting [17]), 1.35 and 0.827. Moreover, the cell count in assay [13] (setting [18]) was 9710 and 5820; in [13] (setting [19]), 11000 and 5830. Further, in [14], the luciferase signal is 56 AU (inactive).

With `CC(=O)N[C@@H](CC(=O)O)C(=O)O`, the parasite load remaining in assay [3] is 117% (inactive). Further, the viability in assay [3] worked out at 106%. Further, in [4], the inhibition is 3.38% (inactive). In addition, the fold change in assay [13] (setting [16]) was 0.841 (inactive); in assay [13] (setting [17]) it was 1.57. Moreover, the cell count in assay [13] (setting [18]) worked out at 8620; in [13] (setting [19]), 10300.

Consider `NC[C@@H]1O[C@H](O[C@H]2[C@@H](O)[C@H](O[C@@H]3[C@@H](O)[C@H](N)C[C@H](N)[C@H]3O[C@H]3O[C@H](CO)[C@@H](O)[C@H](O)[C@H]3N)O[C@@H]2CO)[C@H](N)[C@@H](O)[C@@H]1O`, for which the inhibition in [4] was -8.11% (inactive). Further, in assay [5], the remaining NAD was 10 nM (inactive). Moreover, the luciferase signal in [14] is 80 AU (inactive).

`CO[C@H]1C[C@H](O[C@@H]2/C(C)=C/C[C@@H]3C[C@@H](C[C@]4(CC[C@H](C)[C@@H](C5CCCCC5)O4)O3)OC(=O)[C@@H]3C=C(C)/C(=N/O)[C@H]4OC/C(=C\C=C\[C@@H]2C)[C@]43O)O[C@@H](C)[C@@H]1O`: in [4], the inhibition is -18% (inactive). For the same compound, the remaining NAD in assay [5] is 23 nM (inactive). Besides, the luciferase signal in assay [14] is 36 AU (inactive).

On to `COC(=O)[C@H]1[C@H]2C[C@H]3c4[nH]c5ccccc5c4CCN3C[C@@H]2CC[C@@H]1O`, for which the fluorescence slope change in [1] is 53.3% (active). For the same compound, the survival in assay [2] was 13.8 (inactive). Moreover, the parasite load remaining in assay [3] was 108% (inactive) and 79.2% (inactive). In addition, the viability in [3] is 116% and 77.6%. Besides, the inhibition in assay [4] is 7.89% (inactive). For the same compound, the values for the fold change in assay [13] (setting [16]) and in assay [13] (setting [17]) were 0.836 (inactive) and 1.95, respectively. Besides, the cell count worked out at 8660 in [13] (setting [18]) and 10400 in assay [13] (setting [19]). The luciferase signal in assay [14] is 44 AU (inactive).

As for `CN[C@@H]1[C@H](O[C@H]2[C@H](O[C@H]3[C@H](O)[C@@H](O)[C@H](N=C(N)N)[C@@H](O)[C@@H]3N=C(N)N)O[C@@H](C)[C@]2(O)CO)O[C@@H](CO)[C@H](O)[C@H]1O`, in [4], the inhibition was -14.8% (inactive). Also, the remaining NAD in assay [5] is 10 nM (inactive). For the same compound, the luciferase signal in assay [14] is 68 AU (inactive).

Take `C[C@H]1[C@H]2CC[C@H]3[C@@H]4CC=C5C[C@@H](N(C)C)CC[C@]5(C)[C@H]4CC[C@]23CN1C`: in assay [1], the fluorescence slope change is 56.7% (active). In addition, the survival in assay [2] was 4.83 (inactive). The parasite load remaining in assay [3] is 168% (inactive) and 68.7% (inactive). The viability in [3] is 102% and 76.1%. Further, in assay [4], the inhibition is 13.8% (inactive). For the same compound, the fold change was 0.82 (inactive) in [13] (setting [16]) and 1.54 in [13] (setting [17]). Also, the cell count worked out at 8300 in assay [13] (setting [18]) and 10100 in assay [13] (setting [19]). The luciferase signal in [14] is 40 AU (inactive).

Turning to `CC1=CC(=O)C2=C(C)CC[C@@H]3[C@H](OC(=O)[C@H]3C)[C@@H]12`, the survival in [2] is 21.9 (inactive). In assay [3], the parasite load remaining was 69.2% (inactive). Further, in assay [3], the viability was 75.3%. Besides, the inhibition in assay [4] is -50% (inactive). The fold change in assay [13] (setting [16]) is 0.934 (inactive); in assay [13] (setting [17]), 0.653. In addition, the cell count is 9100 in assay [13] (setting [18]) and 9750 in [13] (setting [19]). Moreover, in assay [14], the luciferase signal was 76 AU (inactive).

For the compound `CCc1cn([C@H]2C[C@H](O)[C@@H](CO)O2)c(=O)[nH]c1=O`, the inhibition in assay [4] was -4.52% (inactive). Also, the remaining NAD in [5] is 10 nM (inactive). Further, in assay [14], the luciferase signal was 64 AU (inactive).

As to `CC(C)C[C@@H]1NC(=O)[C@H](CCCN)NC(=O)[C@H](C(C)C)NC(=O)[C@H](Cc2ccc(O)cc2)N[C@@H](CCC(=O)O)C(=O)N[C@@H](CC(N)=O)C(=O)[C@@H](Cc2ccccc2)NC(=O)[C@H](Cc2ccccc2)NC(=O)[C@@H]2CCCN2C(=O)[C@@H](Cc2ccccc2)NC1=O`, in assay [4], the inhibition was 2.66% (inactive). For the same compound, in assay [5], the remaining NAD was 10 nM (inactive).

In the case of `CC(=O)[C@@]1(O)CC[C@H]2[C@@H]3C=C(Cl)C4=CC(=O)[C@@H]5C[C@@H]5[C@]4(C)[C@H]3CC[C@@]21C`, in assay [4], the inhibition is 3.58% (inactive). In assay [5], the remaining NAD was 10 nM (inactive). Moreover, the luciferase signal in [14] was 32 AU (inactive).
